The list is not random: actives were taken first. Their share in the collection is about 0.36%.
IMPase Li cell = cell-permeable IMPase inhibitors with lithium potentiation | CHO-M1 cells, IP1 TR-FRET (IP-One), carbachol + lithium | Potency, µM (titrated, usually from 59.4 µM), inactives show top-dose activity, negative = IMPase inhibition, hits mostly inhibitors | actives 0.35% (n = 210,000); active = well fitted inhibition curve with a large enough effect; inconclusive = small, poorly fitted or top-dose-only effect; inactive = no such curve, though single readings can be large or run the other way;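 note: IP1 builds up when IMPase is blocked and the TR-FRET signal falls; potency is the fitted concentration of half-maximal effect; plate controls were basal vehicle for no effect and high inhibitor control for full effect; nearly all actives have a fitted effect of over 50% in size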
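CHO-M1, 2000 cells/well, 16–30 h culture; cpd + low Li+, 30 min 37C; lysis with d2-IP1/Eu-anti-IP1 Ab, 10 min RT; TR-FRET 665/620 ratio and 620 channel; AC50 via Hill.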
IMPase cell inh = IMPase inhibition in cells. 120,000 tested, under 10 active. CHO-M1 cells, IP1 accumulation, HTRF TR-FRET ratio. AID 901. P97697. inhibition (IP1 accumulation), % at 46.1 µM; active = well fitted curve in the direction sought with a large enough effect in the signal ratio, not every such curve was filed as active; inconclusive = small, poorly fitted or top-dose-only effect, or a change in a side signal; inactive = no such curve, though single readings can be large or run the other way; the % refers to the signal ratio;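 note: cells stimulated with carbachol in lithium chloride buffer; plate controls were DMSO basal wells for no effect and reference inhibitor wells for full effect; higher means more IMPase inhibition seen as more IP1 and lower FRET ratio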
Target sequence (P97697 whole entry, looked up): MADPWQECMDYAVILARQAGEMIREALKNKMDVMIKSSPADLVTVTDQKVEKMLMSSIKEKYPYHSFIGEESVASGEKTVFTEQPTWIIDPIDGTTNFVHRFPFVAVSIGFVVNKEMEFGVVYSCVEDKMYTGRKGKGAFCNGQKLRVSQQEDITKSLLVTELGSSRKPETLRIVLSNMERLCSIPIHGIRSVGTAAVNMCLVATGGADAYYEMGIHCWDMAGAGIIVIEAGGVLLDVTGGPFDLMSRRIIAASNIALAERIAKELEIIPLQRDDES
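In this qHTS, compounds (final up to 46 uM) act on CHO-M1 cells that are then activated through the M1 receptor with carbachol, in pH 7.4 buffer containing 50 mM LiCl, for 30 min. IP1 accumulation is quantified by the IP-One immunoassay.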
Numbers without * were called inactive; ? = inconclusive; · = no result given; ! = not active in a repeat.

SMILES | IMPase Li cell | IMPase cell inh
CN(C)[C@@H]1C(=O)C(C(N)=O)=C(O)[C@@]2(O)C(=O)C3=C(O)c4c(O)cccc4[C@@](C)(O)[C@H]3[C@H](O)[C@@H]12 | 10µM*! | ?
CC[C@@]1(O)C(=O)OCc2c1cc1n(c2=O)Cc2cc3c(O)cccc3nc2-1 | 8.9µM* | ·
Ic1c(C2=CCCCC2)[se]c2ccccc12 | 0% | ·
CC[C@@]1(O)C(=O)OCc2c1cc1n(c2=O)Cc2cc3ccccc3nc2-1 | -21% | ?
CN(C)[C@@H]1C(=O)C(C(N)=O)=C(O)[C@]2(O)C(=O)C3=C(O)c4c(O)cccc4[C@](C)(O)[C@H]3C[C@@H]12 | 1% | ·
O=[N+]([O-])c1ccc(O[C@@H]2O[C@H](CO)[C@@H](O)[C@H](O)[C@H]2F)c([N+](=O)[O-])c1 | -3% | ·
N[C@@H](Cc1cc(O)c(O)cc1O)C(=O)O | · | -3
C=C[C@@H]1CN2CC[C@H]1CC2[C@H](O)c1ccnc2ccccc12 (stereo partly drawn) | -1% | ·
c1ccc([Se]c2c(-c3ccccc3)[se]c3ccccc23)cc1 | 5.6µM* | ·
NC1=NC([S][Hg][c]2ccc(N)cc2)c2ncn([C@@H]3O[C@H](CO)[C@@H](O)[C@@H]3O)c2N1 (stereo partly drawn) | 17% | ·
O=c1ccc2cc(OC3OC(CO)C(O)C(O)C3O)c(O)cc2o1 (stereo not drawn) | 10µM* | ?
C[C@H]1C2C=C[C@H]1[C@@H](C(=O)O)[C@@H]2c1c2ccc(=O)c(O)c-2oc2c(O)c(O)ccc12 | 2% | ·
